Measurements published in PubChem BioAssay.

Assay: optical density change of DRC41 E. coli – strain DRC41, OD650, 24 h, E. coli filamentation project, primary screen (AID 1093);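 further: MC1000 strain lacking acrAB efflux and sulA so SOS filamentation is blocked; test concentration not given here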
Settings: E. coli DRC41 growth, higher = more signal, called active from +8 up or from −8 down

z-score, inactive:
COc1ccc(COC(=O)NN=C2C[C@@H](O)[C@@H](O)[C@@H]3[C@@H]4C(=O)N(C[C@@H]5CCCO5)C(=O)[C@@H]4CC[C@H]23)cc1 -0.5
CCOC(=O)[C@H](Cc1ccccc1)NC(=O)CCC1CC(OC(=O)NCCc2ccc(F)cc2)CC2(CCCC(COC(=O)NCCC(C)C)O2)O1 (stereo not given in full) 0.087
COC(=O)CC=C[C@@H](C)[C@@H](C=NOC[C@@H](O)[C@H]1O[C@@H]2OC(C)(C)O[C@@H]2[C@H]1O)OC -0.125
C[C@]12CCC3c4ccc(OCC5CO5)cc4CCC3C1CC[C@@H]2O (stereo not given in full) 0.392
CCOC(=O)CCN1C(=O)[C@H]2[C@H]3[C@H](O)[C@H](O)CC(=NO[C@@H]4O[C@H](CO)[C@@H](O)[C@H](O)[C@H]4O)[C@@H]3CC[C@H]2C1=O 0.283
CC(CCN1CCCCc2nc(C)c(C)cc21)=NO[C@H](C)c1cn([C@@H]2COC[C@H]2O)nn1 0.681
COc1ccc(COC(=O)NN=C2C[C@@H](O)[C@@H](O)[C@@H]3[C@@H]4C(=O)N(c5cccc(Oc6ccccc6)c5)C(=O)[C@@H]4CC[C@H]23)cc1 1.02
CC=CC1=C(CO)[C@H](O)[C@H]2O[C@H]2[C@@H]1O 0.712
CC1(C)O[C@H]2OC([C@H](O)CON3C(=O)c4ccccc4C3=O)[C@H](O)[C@H]2O1 (stereo not given in full) 0.742
CCOC(=O)NN=C1C[C@@H](O)[C@@H](O)[C@@H]2[C@@H]3C(=O)N(CC)C(=O)[C@@H]3CC[C@H]12 0.312
